bovine MsrA act: bovine MsrA enzyme activators, primary screen, biochemical, absorbance, HTS | Methionine sulfoxide reductase A (Bos taurus) | activation, % at 10.6 µM | purified bovine MsrA, absorbance read-out | AID 602163, 2012 | 360,000 compounds, 0.3% hits; in the data active means activation above about 7.5%;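 further: 0% = vehicle and 100% = reference activator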
HGIII-sPLA2 inh: human group III sPLA2 inhibitors, primary screen, biochemical, QFRET, BODIPY PC-A2 liposome substrate | QFRET BODIPY PC-A2 liposome hydrolysis, fluorescence | inhibition, % at 12.2 µM | 370,000 compounds, 0.56% hits;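 active means inhibition above mean plus 3 SD of compounds lying within the high and low control bounds, cut at about 19% in these data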;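 further: 0% = median of test compound wells and 100% = no enzyme DMSO wells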
Target sequence (Q9NZ20 whole entry, looked up): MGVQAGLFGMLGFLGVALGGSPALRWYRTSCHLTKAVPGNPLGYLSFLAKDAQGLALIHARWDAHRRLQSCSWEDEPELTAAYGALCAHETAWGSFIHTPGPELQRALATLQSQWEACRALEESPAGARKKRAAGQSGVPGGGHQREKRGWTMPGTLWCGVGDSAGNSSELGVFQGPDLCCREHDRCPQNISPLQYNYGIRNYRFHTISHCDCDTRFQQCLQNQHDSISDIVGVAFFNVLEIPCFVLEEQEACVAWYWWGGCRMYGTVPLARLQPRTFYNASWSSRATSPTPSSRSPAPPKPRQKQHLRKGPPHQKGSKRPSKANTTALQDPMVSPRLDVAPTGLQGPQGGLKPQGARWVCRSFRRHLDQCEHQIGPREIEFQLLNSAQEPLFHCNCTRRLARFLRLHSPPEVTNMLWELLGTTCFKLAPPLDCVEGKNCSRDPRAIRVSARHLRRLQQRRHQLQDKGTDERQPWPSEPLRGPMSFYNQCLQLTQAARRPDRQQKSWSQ
rCAG binder: binders of r(CAG) RNA repeats, primary screen, biochemical, fluorescence; r(CAG) RNA repeat, TO-PRO-1 dye displacement fluorescence; inhibition, % at 3 µM; 370,000 compounds, 1.3% hits;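 active means inhibition above the plate cutoff, the mean of all test compounds on that plate plus 3 SD, cut at about 35% in these data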;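 further: 0% = DMSO alone and 100% = 100 µM mitoxantrone as full dye displacement; higher means more dye released from RNA so lower well fluorescence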
MsrA inhibitor: bovine MsrA enzyme inhibitors, primary screen, biochemical, absorbance, HTS | purified bovine MsrA, absorbance read-out | inhibition, % at 15.5 µM | 360,000 compounds, 0.75% hits | AID 651718, 2012; in the data active means inhibition above about 4.5%;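 further: 0% = vehicle wells with enzyme and 100% = reference inhibitor wells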
rCAG bind conf: small molecules binding CAG repeat RNA – biochemical, fluorescence, confirmation; shares compounds with rCAG binder; r(CAG) RNA repeat, TO-PRO-1 dye displacement fluorescence; inhibition, % at 3 µM; 4,300 compounds, 70% hits;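 active means inhibition above a per-plate cutoff, the mean inhibition of sample wells plus 3 SD, cut at about 35% in these data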;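 further: loss of TO-PRO-1 fluorescence as compound displaces dye from 1x1 AA loop RNA; 0% = DMSO only wells and 100% = 100 µM mitoxantrone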
dCAG dye counter: displacement of TO-PRO-1 from CAG DNA duplex, counter-screen for rCAG RNA repeat binder project, biochemical, fluorescence, TO-PRO-1 dye, d(CAG) DNA oligo; shares compounds with rCAG binder; d(CAG) DNA oligo TO-PRO-1 dye displacement; inhibition, % at 3 µM; 4,300 compounds, 94% hits;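 active means inhibition above its plate's cutoff, the mean test-well inhibition plus 3 SD, cut at about 4.8% in these data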;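 further: 0% = DNA dye mix with DMSO and 100% = 100 µM mitoxantrone; hits displace the dye from DNA and so lower well fluorescence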
dCAG dye DR: inhibitors of DNA CAG/GTC TO-PRO-1 complex, dose response, counter-screen for rCAG RNA repeat binder project, biochemical, fluorescence, TO-PRO-1 dye. shares compounds with rCAG binder. DNA CAG/GTC duplex TO-PRO-1 dye displacement fluorescence. 250 compounds, 20% hits. IC50, µM; in the data active means IC50 below about 10 µM
Numbers without * were called inactive; i = inactive; x = not tested or not shown. Rows were chosen to be rich in hits. Some 2.8% of all compounds tested hit in one or more screens of this group.

SMILES	bovine MsrA act	HGIII-sPLA2 inh	rCAG binder	MsrA inhibitor	rCAG bind conf	dCAG dye counter	others
CC(C)C(=O)Nc1nnc(CSCc2ccccc2F)s1	3	2	-9	1	x	x
N#Cc1ccccc1CSc1nnc(-c2ccncc2)o1	-8	x	x	x	x	x
CNc1cc(C)nc(N2CCOCC2)n1	-3	-3	4	-1	x	x
CCOc1cc(/C=C/c2ccc3cccc([N+](=O)[O-])c3n2)cc(Cl)c1O	-7	-8	41*	3	33	13*
Cc1ccc(-c2csc(NC(=O)c3ccccc3F)c2C(=O)O)cc1	-2	0	42*	2	29	4.6*
COc1ccc(OCC(=O)NC(=S)Nc2ccc(S(=O)(=O)Nc3cc(OC)nc(OC)n3)cc2)cc1	-9	6	52*	2	53*	20*
CC1=Nc2cc(C(=O)O)ccc2Sc2ccc(Br)cc21	-5	-13	51*	-1	55*	22*
CCOC(=O)C(=CNc1ccc(Cl)cn1)C(=O)OCC	7	0	-5	4	x	x
CCN(CC)c1ccc(C(=C2C=CC(=[N+](CC)CC)C=C2)c2ccc(S(=O)(=O)O)cc2S(=O)(=O)[O-])cc1	-2	-4	46*	0	58*	18*
O=C(Nc1ccc(S(=O)(=O)Nc2cnc3ccccc3n2)cc1)c1ccc(Cl)cc1Cl	0	-47	66*	2	48*	15*
CCC1CCCCN1c1cc(C)nc2cc(-c3cccc(C)c3)nn12 (stereo not drawn)	-12	-9	-4	0	x	x
O=C(NC1CC1)C1Nc2ccc(OC(F)(F)F)cc2C2C=CCC12 (stereo not drawn)	-3	-6	43*	-1	2	0
Cn1cc(S(=O)(=O)N2CCOCC2)cc1C(=O)Nc1cccc(Cl)c1	-1	-7	2	0	x	x
CCOC(=O)c1c(NC(=O)CSc2nnc(C)c(=O)[nH]2)sc2c1CCCC2	-2	-11	69*	2	66*	20*
O=C(Cc1ccc(Cl)cc1)Nc1ccc(S(=O)(=O)Nc2cnc3ccccc3n2)cc1	-5	-64	63*	3	59*	23*
Cc1ccc(S(=O)(=O)N/N=C2/CC(c3ccccc3)Oc3ccccc32)cc1[N+](=O)[O-] (stereo not drawn)	0	-8	42*	2	76*	37*
CCCCOc1ccc(-c2c(C(=O)Nc3ccccc3)c(C)[nH]c(=S)c2C#N)cc1	3	0	60*	2	36*	16*
Cc1ccc(O)c(CNCCNCc2cc(C)ccc2O)c1	-10	-14	3	2	x	x
Oc1ccc2ccccc2c1/C=C/c1ccc2c(Br)cc(Br)c(O)c2n1	-9	10	48*	1	50*	32*
O=C(Nc1ccc(Cl)cc1)Nc1nc(-c2ccccc2)cs1	-3	-9	13	-1	x	x
COc1cc2ccccc2cc1C(=O)NC(=S)Nc1cccc(C(=O)O)c1	-2	-4	39*	1	69*	34*
COC(=O)C1(Cc2ccccc2)NC(c2ccc(F)cc2)C2C(=O)N(C)C(=O)C21 (stereo not drawn)	-2	2	-1	0	x	x
O=C(CCCSc1ccccc1)Nc1nc(-c2ccco2)c(-c2ccco2)s1	-7	-2	74*	-1	22	14*
CCCCC[C@@H]1C=C(C(=O)O)[C@H](c2ccc3c(c2)OCO3)N1S(=O)(=O)c1ccc(C)cc1	-3	-31	65*	0	54*	21*
Nc1cccc2[nH]c(C(F)(F)F)nc12	-3	-4	70*	-1	61*	33*
